Measured values as given in publication PMC10812921, “Transcriptional Coactivator BOB1 (OBF1, OCA-B) Modulates the Specificity of DNA Recognition by the POU-Domain Factors OCT1 and OCT2 in a Monomeric Configuration”.

Experiments:
[1] = biological target: POU1 (OCT1 POU domain) (human, UniProt P14859 260-458); test: EMSA-SELEX-seq; no BOB1; 20 mM Tris-HCl pH 7.6, 140 mM NaCl, 10% glycerol, 0.5 mM EDTA, 0.05% Triton X-100, 0.1 mg/mL BSA, 0.1 mg/mL poly(dI-dC), 5 mM DTT, room temperature, 20 min; high values mean tight binding; settings: protein: recombinant; dsDNA, one strand shown
Chain of POU1 (OCT1 POU domain) (P14859 260-458): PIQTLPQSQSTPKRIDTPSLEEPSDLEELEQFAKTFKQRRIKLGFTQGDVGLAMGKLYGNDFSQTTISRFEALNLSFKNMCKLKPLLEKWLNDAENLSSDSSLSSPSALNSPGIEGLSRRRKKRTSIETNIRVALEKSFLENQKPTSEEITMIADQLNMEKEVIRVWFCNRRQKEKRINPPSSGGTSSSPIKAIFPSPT
In short: (§1)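 Tagged POU-domain proteins were expressed in E. coli BL21, purified under denaturing conditions and renatured. Then 30 ng was mixed with 300 ng of a PCR-amplified double-stranded random 35-nt library, with or without 28 ng coactivator protein, in 20 μL Tris–HCl pH 7.6 binding buffer for 20 min at RT. Complex bands were cut from native 6% PAGE, eluted and PCR-amplified over four rounds, then Illumina-sequenced. Binding preference is the percentage of sequenced 8-mers matching a motif pattern.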

[2] = biological target: T1, POU2 (OCT2 POU domain) (human, UniProt P09086 175-386); test: as above; settings: protein: recombinant; dsDNA, one strand shown
T1 sequence: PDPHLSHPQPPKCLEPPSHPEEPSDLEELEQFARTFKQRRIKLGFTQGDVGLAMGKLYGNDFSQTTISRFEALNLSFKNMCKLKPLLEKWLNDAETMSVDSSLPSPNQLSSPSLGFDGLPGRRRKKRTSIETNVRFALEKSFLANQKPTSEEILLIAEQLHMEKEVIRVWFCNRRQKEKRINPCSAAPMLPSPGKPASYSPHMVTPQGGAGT
In short: as §1

[3] = biological target: POU1 (OCT1 POU domain);BOB1 (OBF1, OCA-B) (human;human, UniProt P14859;Q16633 260-458;1-256, |); test: EMSA-SELEX-seq; with BOB1 (ternary complex band); 20 mM Tris-HCl pH 7.6, 140 mM NaCl, 10% glycerol, 0.5 mM EDTA, 0.05% Triton X-100, 0.1 mg/mL BSA, 0.1 mg/mL poly(dI-dC), 5 mM DTT, room temperature, 20 min; high values mean tight binding; settings: protein: recombinant;recombinant; copies: 1;1; dsDNA, one strand shown
In short: as §1

[4] = biological target: T2, POU2 (OCT2 POU domain);BOB1 (OBF1, OCA-B) (human;human, UniProt P09086;Q16633 175-386;1-256, |); test: as above; settings: protein: recombinant;recombinant; copies: 1;1; dsDNA, one strand shown
T2 sequence 1: T1 sequence
T2 sequence 2: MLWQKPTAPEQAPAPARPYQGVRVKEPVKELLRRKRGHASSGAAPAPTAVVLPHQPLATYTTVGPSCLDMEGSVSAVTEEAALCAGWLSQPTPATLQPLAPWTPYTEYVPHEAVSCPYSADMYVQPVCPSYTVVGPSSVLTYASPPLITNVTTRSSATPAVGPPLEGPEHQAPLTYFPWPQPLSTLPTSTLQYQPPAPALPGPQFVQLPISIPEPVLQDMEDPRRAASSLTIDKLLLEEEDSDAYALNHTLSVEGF
In short: as §1

Row | Sequence | binding signal [1] | binding signal [2] | binding signal [3] | binding signal [4]
1 | AACCCAAA | 0.0233 % of ANNNNAAN 8-mers | 0.0173 % of ANNNNAAN 8-mers | 0.0277 % of ANNNNAAN 8-mers | 0.0206 % of ANNNNAAN 8-mers
2 | AAGAAAAT | 0.158 % of ANNNNAAN 8-mers | 0.125 % of ANNNNAAN 8-mers | 0.226 % of ANNNNAAN 8-mers | 0.0958 % of ANNNNAAN 8-mers
3 | ATCAAAAG | 0.045 % of ANNNNAAN 8-mers | 0.0414 % of ANNNNAAN 8-mers | 0.0581 % of ANNNNAAN 8-mers | 0.0388 % of ANNNNAAN 8-mers
4 | AGGTAAAC | 0.0534 % of ANNNNAAN 8-mers | 0.0558 % of ANNNNAAN 8-mers | 0.0792 % of ANNNNAAN 8-mers | 0.0537 % of ANNNNAAN 8-mers
5 | AGACGAAA | 0.0309 % of ANNNNAAN 8-mers | 0.0472 % of ANNNNAAN 8-mers | 0.0343 % of ANNNNAAN 8-mers | 0.0264 % of ANNNNAAN 8-mers
6 | ATAAGAAT | 0.114 % of ANNNNAAN 8-mers | 0.143 % of ANNNNAAN 8-mers | 0.0886 % of ANNNNAAN 8-mers | 0.0892 % of ANNNNAAN 8-mers
7 | AAGCCAAA | 0.0305 % of ANNNNAAN 8-mers | 0.0414 % of ANNNNAAN 8-mers | 0.0464 % of ANNNNAAN 8-mers | 0.0256 % of ANNNNAAN 8-mers
8 | ACGTTAAG | 0.037 % of ANNNNAAN 8-mers | 0.0414 % of ANNNNAAN 8-mers | 0.039 % of ANNNNAAN 8-mers | 0.0405 % of ANNNNAAN 8-mers
9 | AATTCAAC | 0.069 % of ANNNNAAN 8-mers | 0.0708 % of ANNNNAAN 8-mers | 0.0589 % of ANNNNAAN 8-mers | 0.0512 % of ANNNNAAN 8-mers
10 | AGTAAAAC | 0.0427 % of ANNNNAAN 8-mers | 0.0391 % of ANNNNAAN 8-mers | 0.0663 % of ANNNNAAN 8-mers | 0.0454 % of ANNNNAAN 8-mers
11 | AACAAAAC | 0.0587 % of ANNNNAAN 8-mers | 0.0409 % of ANNNNAAN 8-mers | 0.0987 % of ANNNNAAN 8-mers | 0.0636 % of ANNNNAAN 8-mers
12 | AGTCTAAG | 0.0236 % of ANNNNAAN 8-mers | 0.0322 % of ANNNNAAN 8-mers | 0.0343 % of ANNNNAAN 8-mers | 0.0297 % of ANNNNAAN 8-mers
13 | AACAGAAT | 0.0645 % of ANNNNAAN 8-mers | 0.0679 % of ANNNNAAN 8-mers | 0.0507 % of ANNNNAAN 8-mers | 0.0594 % of ANNNNAAN 8-mers
14 | ACTTGAAG | 0.0198 % of ANNNNAAN 8-mers | 0.0236 % of ANNNNAAN 8-mers | 0.0273 % of ANNNNAAN 8-mers | 0.0239 % of ANNNNAAN 8-mers
15 | AGCTAAAA | 0.0282 % of ANNNNAAN 8-mers | 0.038 % of ANNNNAAN 8-mers | 0.0425 % of ANNNNAAN 8-mers | 0.0338 % of ANNNNAAN 8-mers
16 | AGCGAAAC | 0.0183 % of ANNNNAAN 8-mers | 0.023 % of ANNNNAAN 8-mers | 0.0137 % of ANNNNAAN 8-mers | 0.0198 % of ANNNNAAN 8-mers
17 | AGAATAAG | 0.0686 % of ANNNNAAN 8-mers | 0.101 % of ANNNNAAN 8-mers | 0.0527 % of ANNNNAAN 8-mers | 0.0702 % of ANNNNAAN 8-mers
18 | AATAGAAG | 0.0534 % of ANNNNAAN 8-mers | 0.0587 % of ANNNNAAN 8-mers | 0.0558 % of ANNNNAAN 8-mers | 0.057 % of ANNNNAAN 8-mers
19 | AAGGTAAC | 0.0313 % of ANNNNAAN 8-mers | 0.0293 % of ANNNNAAN 8-mers | 0.0234 % of ANNNNAAN 8-mers | 0.0322 % of ANNNNAAN 8-mers
20 | ACTCGAAC | 0.016 % of ANNNNAAN 8-mers | 0.0184 % of ANNNNAAN 8-mers | 0.0113 % of ANNNNAAN 8-mers | 0.0198 % of ANNNNAAN 8-mers
21 | AGTTCAAT | 0.0446 % of ANNNNAAN 8-mers | 0.0432 % of ANNNNAAN 8-mers | 0.046 % of ANNNNAAN 8-mers | 0.0421 % of ANNNNAAN 8-mers
22 | AGAGGAAG | 0.0358 % of ANNNNAAN 8-mers | 0.0432 % of ANNNNAAN 8-mers | 0.0441 % of ANNNNAAN 8-mers | 0.0413 % of ANNNNAAN 8-mers
23 | AAAAAAAG | 0.0923 % of ANNNNAAN 8-mers | 0.0938 % of ANNNNAAN 8-mers | 0.111 % of ANNNNAAN 8-mers | 0.0842 % of ANNNNAAN 8-mers
24 | ACAATAAC | 0.0248 % of ANNNNAAN 8-mers | 0.0259 % of ANNNNAAN 8-mers | 0.0211 % of ANNNNAAN 8-mers | 0.0248 % of ANNNNAAN 8-mers
25 | AATTTAAA | 0.913 % of ANNNNAAN 8-mers | 0.793 % of ANNNNAAN 8-mers | 0.303 % of ANNNNAAN 8-mers | 0.312 % of ANNNNAAN 8-mers
26 | AGGACAAT | 0.042 % of ANNNNAAN 8-mers | 0.0345 % of ANNNNAAN 8-mers | 0.0496 % of ANNNNAAN 8-mers | 0.0421 % of ANNNNAAN 8-mers
27 | ACGCCAAG | 0.0145 % of ANNNNAAN 8-mers | 0.0167 % of ANNNNAAN 8-mers |  | 0.014 % of ANNNNAAN 8-mers
28 | ACCCGAAC | 0.0111 % of ANNNNAAN 8-mers | 0.0109 % of ANNNNAAN 8-mers |  | 0.0132 % of ANNNNAAN 8-mers
29 | ACACCAAC |  | 0.0127 % of ANNNNAAN 8-mers | 0.0113 % of ANNNNAAN 8-mers | 0.0107 % of ANNNNAAN 8-mers
30 | ACACGAAT | 0.0347 % of ANNNNAAN 8-mers | 0.0575 % of ANNNNAAN 8-mers | 0.0379 % of ANNNNAAN 8-mers | 0.0438 % of ANNNNAAN 8-mers
